The structures appear in SMILES notation. Calls of active or inactive are those of the source. Unless noted, calls come from the whole dose curve; as a rule, active = well fitted curve in the direction sought with a large enough effect in the repeat runs; inconclusive = weak or mixed curves; inactive = no such curve, though single readings can be large; an effect the other way counts as inactive or inconclusive.

8 compounds from PubChem BioAssay (Tox21) can be followed below.

A short description of experiment [1]: qHTS assay to identify small molecule antagonists of the glucocorticoid receptor (GR) signaling pathway - cell viability counter screen (AID 720693). Note: nearly all actives have a fitted effect of over 55% in size.
Experiment [2] in a line: qHTS assay for identifying genotoxic compounds that show differential cytotoxicity against isogenic chicken DT40 cell lines with known DNA damage response pathways - wild type cell line (AID 743012). Note: nearly all actives have a fitted effect of over 60% in size. Note: potency is the fitted concentration of half-maximal effect. An outline of the steps:
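First, wild type DT40 cells were plated at 300 per well and equilibrated about 0.5 h at 37 C/5% CO2. Next, compounds in DMSO were added and exposure lasted 40 h. Finally, CellTiter-Glo was added for 30 min at room temperature and luminescence recorded.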
Background: In qHTS, concentration-response curves come from the screen itself.

Experiment [3] in a line: qHTS assay for identifying genotoxic compounds that show differential cytotoxicity against isogenic chicken DT40 cell lines with known DNA damage response pathways - Rev3 mutant cell line (AID 743014). Note: nearly all actives have a fitted effect of over 55% in size. Note: potency is the fitted concentration of half-maximal effect.
Experiment [4] is described as follows: qHTS assay for identifying genotoxic compounds that show differential cytotoxicity against isogenic chicken DT40 cell lines with known DNA damage response pathways - Rad54/Ku70 mutant cell line (AID 743015). Note: nearly all actives have a fitted effect of over 60% in size. Note: potency is the fitted concentration of half-maximal effect.
The target of experiment [5] is Androgen receptor (Homo sapiens) (UniProt P10275). The experiment is described as follows: qHTS assay to identify small molecule antagonists of the androgen receptor (AR) signaling pathway (AID 743035; active = well fitted inhibition curve with a large enough effect in the signal ratio in the repeat runs, not every such curve was filed as active; inconclusive = weak or mixed curves, or effect the other way; inactive = no such curve, though single readings can be large or run the other way; the % refers to the signal ratio; note: potency is the fitted concentration of half-maximal effect). An outline of the steps:
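Beta-lactamase FRET read (2 h RT incubation with LiveBLAzer B/G) following 16 h of compound plus R1881 treatment of AR-UAS-bla HEK293 cells, which had been pre-incubated 4 h at 37C.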

For experiment [6] the target is unchanged. The experiment is described as follows: qHTS assay to identify small molecule agonists of the androgen receptor (AR) signaling pathway using the MDA cell line (AID 743040; note: nearly all actives have a fitted effect of over 20% in size). An outline of the steps:
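MDA-kb2 breast carcinoma cells carrying MMTV-luciferase (responsive to AR and GR), plated 5 h then treated 16 h with compounds at 37C, 0% CO2. Read-out was ONE-Glo luminescence after 30 min at room temperature.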

Experiment [7] is described as follows: qHTS assay to identify small molecule antagonists of the androgen receptor (AR) signaling pathway using the MDA cell line - cell viability counter screen (AID 743041; note: nearly all actives have a fitted effect of over 45% in size). An outline of the steps: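 MDA-kb2 AR-luc cells (MMTV-luciferase, AR/GR responsive) treated with compounds plus R1881 agonist for 16 h at 37C. CellTiter-Fluor added at 15.5 h; fluorescence read after 30 min in the same wells.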

In experiment [8] the target is Androgen receptor (Homo sapiens) (UniProt P10275). The experiment is described as follows: qHTS assay to identify small molecule antagonists of the androgen receptor (AR) signaling pathway using the MDA cell line (AID 743042; note: nearly all actives have a fitted effect of over 55% in size). An outline of the steps:
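MDA-kb2 breast carcinoma cells carrying MMTV-luciferase (AR/GR responsive) were co-treated with compounds and the agonist R1881 for 16 h at 37C. Inhibition read as ONE-Glo luminescence; CellTiter-Fluor fluorescence measured in parallel for cytotoxicity.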

A short description of experiment [9]: qHTS assay to identify small molecule antagonists of the thyroid receptor (TR) signaling pathway - cell viability counter screen (AID 743064). Note: nearly all actives have a fitted effect of over 50% in size. Note: potency is the fitted concentration of half-maximal effect. An outline of the steps: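 CellTiter-Fluor readout, 30 min at 37 °C/5% CO2, following 23.5 h incubation of GH3.TRE-Luc cells with test compound and 1 nM T3 (final).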
Experiment [10] is described as follows: qHTS assay to identify small molecule antagonists of the thyroid receptor (TR) signaling pathway (AID 743065). Note: nearly all actives have a fitted effect of over 55% in size. Note: potency is the fitted concentration of half-maximal effect. An outline of the steps:
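GH3.TRE-Luc rat pituitary cells (two TREs driving luciferase) were dosed with compound, then stimulated with 1 nM T3 (final) for 23.5 h at 37 C. ONE-Glo luminescence was the read-out, with CellTiter-Fluor fluorescence as the cytotoxicity counter-screen.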

In experiment [11] the test system is thyroid hormone receptor (rat, GH3 cells). Put plainly: qHTS assay to identify small molecule agonists of the thyroid receptor (TR) signaling pathway (AID 743066; calls by dose curve).
For experiment [12], the target named is Estrogen receptor (Homo sapiens) (UniProt P03372). The experiment is described as follows: qHTS assay to identify small molecule antagonists of the estrogen receptor alpha (ER-alpha) signaling pathway (AID 743069; active = well fitted curve in the direction sought with a large enough effect in the signal ratio in the repeat runs, not every such curve was filed as active; inconclusive = weak or mixed curves, or effect the other way; inactive = no such curve, though single readings can be large or run the other way; the % refers to the signal ratio; note: potency is the fitted concentration of half-maximal effect). An outline of the steps:
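HEK293 ER-alpha-UAS-bla GripTite cells, held overnight in 2% charcoal-stripped FBS, 5,000 cells/well, preincubated 4 h, then compound plus 17beta-estradiol for 18 h at 37C. Beta-lactamase read by LiveBLAzer B/G FRET substrate, 2 h at room temperature.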

Experiment [13] can be described thus: qHTS assay to identify small molecule antagonists of the estrogen receptor alpha (ER-alpha) signaling pathway - cell viability counter screen (AID 743074; calls by dose curve;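 note: HEK293 cells carrying ER-alpha-UAS-bla reporter stimulated with 17beta-estradiol; nearly all actives have a fitted effect of over 45% in size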; note: potency is the fitted concentration of half-maximal effect).
Experiment [14] has as its target Estrogen receptor (Homo sapiens) (UniProt P03372). The experiment is described as follows: qHTS assay to identify small molecule agonists of the estrogen receptor alpha (ER-alpha) signaling pathway using the BG1 cell line (AID 743079). Note: nearly all actives have a fitted effect of over 20% in size. Note: potency is the fitted concentration of half-maximal effect.
A short description of experiment [15]: qHTS assay to identify small molecule antagonists of the estrogen receptor alpha (ER-alpha) signaling pathway using the BG1 cell line - cell viability counter screen (AID 743081).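 Note: compound given together with 17beta-estradiol as the ER stimulus; series mostly up to about 70 µM; nearly all actives have a fitted effect of over 45% in size.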
In the next experiment the target is Aromatase (Homo sapiens) (UniProt P11511). Put plainly: qHTS assay to identify aromatase inhibitors (AID 743083).
In experiment [16] the target is Estrogen receptor (Homo sapiens) (UniProt P03372). The experiment is described as follows: qHTS assay to identify small molecule agonists of the estrogen receptor alpha (ER-alpha) signaling pathway (AID 743075; calls by dose curve).
Experiment [17] in a line: qHTS assay to identify small molecule antagonists of the estrogen receptor alpha (ER-alpha) signaling pathway using the BG1 cell line (AID 743080; calls by dose curve;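 note: BG1 cells stimulated with 17beta-estradiol alongside compound; series mostly up to about 70 µM; nearly all actives have a fitted effect of over 25% in size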). An outline of the steps:
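BG1-Luc-4E2 cells (endogenous full-length ER-alpha, stable 4×ERE-luciferase) were starved 5 days in phenol-red-free medium with 10% charcoal-stripped FBS, plated 24 h, then given compound plus 17beta-estradiol for 21.5 h at 37 C; ONE-Glo luminescence read after 30 min.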

Sequence of Estrogen receptor (Homo sapiens) (P03372 whole entry, looked up): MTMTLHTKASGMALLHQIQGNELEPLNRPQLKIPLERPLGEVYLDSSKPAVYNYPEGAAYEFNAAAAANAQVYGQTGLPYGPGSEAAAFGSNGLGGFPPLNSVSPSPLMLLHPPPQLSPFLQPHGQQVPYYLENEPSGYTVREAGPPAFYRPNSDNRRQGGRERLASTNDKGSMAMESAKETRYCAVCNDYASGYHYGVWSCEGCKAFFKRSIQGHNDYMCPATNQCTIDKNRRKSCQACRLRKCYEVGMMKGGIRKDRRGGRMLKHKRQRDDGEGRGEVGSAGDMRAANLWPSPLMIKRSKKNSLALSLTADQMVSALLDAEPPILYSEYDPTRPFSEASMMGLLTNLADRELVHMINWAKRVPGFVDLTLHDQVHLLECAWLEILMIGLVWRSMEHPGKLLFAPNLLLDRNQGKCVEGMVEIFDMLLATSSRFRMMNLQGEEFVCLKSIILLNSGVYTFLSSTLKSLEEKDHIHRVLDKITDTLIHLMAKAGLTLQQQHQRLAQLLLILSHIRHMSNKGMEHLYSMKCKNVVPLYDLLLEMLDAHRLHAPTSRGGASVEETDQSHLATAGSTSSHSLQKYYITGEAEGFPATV
Sequence of Aromatase (Homo sapiens) (P11511 whole entry, looked up): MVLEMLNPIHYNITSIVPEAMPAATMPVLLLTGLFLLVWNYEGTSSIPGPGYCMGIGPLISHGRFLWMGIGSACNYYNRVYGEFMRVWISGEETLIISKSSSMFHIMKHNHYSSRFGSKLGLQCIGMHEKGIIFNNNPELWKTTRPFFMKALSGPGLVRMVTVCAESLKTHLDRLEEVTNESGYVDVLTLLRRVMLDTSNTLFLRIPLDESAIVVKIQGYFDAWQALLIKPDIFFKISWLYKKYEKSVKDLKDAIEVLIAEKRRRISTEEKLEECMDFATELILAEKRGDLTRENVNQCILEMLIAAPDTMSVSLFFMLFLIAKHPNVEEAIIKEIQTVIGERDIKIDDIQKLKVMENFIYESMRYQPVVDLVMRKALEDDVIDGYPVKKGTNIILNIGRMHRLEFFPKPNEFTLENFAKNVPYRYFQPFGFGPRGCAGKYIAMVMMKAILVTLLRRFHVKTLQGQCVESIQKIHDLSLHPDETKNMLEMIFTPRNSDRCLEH
Sequence of Androgen receptor (Homo sapiens) (P10275 whole entry, looked up): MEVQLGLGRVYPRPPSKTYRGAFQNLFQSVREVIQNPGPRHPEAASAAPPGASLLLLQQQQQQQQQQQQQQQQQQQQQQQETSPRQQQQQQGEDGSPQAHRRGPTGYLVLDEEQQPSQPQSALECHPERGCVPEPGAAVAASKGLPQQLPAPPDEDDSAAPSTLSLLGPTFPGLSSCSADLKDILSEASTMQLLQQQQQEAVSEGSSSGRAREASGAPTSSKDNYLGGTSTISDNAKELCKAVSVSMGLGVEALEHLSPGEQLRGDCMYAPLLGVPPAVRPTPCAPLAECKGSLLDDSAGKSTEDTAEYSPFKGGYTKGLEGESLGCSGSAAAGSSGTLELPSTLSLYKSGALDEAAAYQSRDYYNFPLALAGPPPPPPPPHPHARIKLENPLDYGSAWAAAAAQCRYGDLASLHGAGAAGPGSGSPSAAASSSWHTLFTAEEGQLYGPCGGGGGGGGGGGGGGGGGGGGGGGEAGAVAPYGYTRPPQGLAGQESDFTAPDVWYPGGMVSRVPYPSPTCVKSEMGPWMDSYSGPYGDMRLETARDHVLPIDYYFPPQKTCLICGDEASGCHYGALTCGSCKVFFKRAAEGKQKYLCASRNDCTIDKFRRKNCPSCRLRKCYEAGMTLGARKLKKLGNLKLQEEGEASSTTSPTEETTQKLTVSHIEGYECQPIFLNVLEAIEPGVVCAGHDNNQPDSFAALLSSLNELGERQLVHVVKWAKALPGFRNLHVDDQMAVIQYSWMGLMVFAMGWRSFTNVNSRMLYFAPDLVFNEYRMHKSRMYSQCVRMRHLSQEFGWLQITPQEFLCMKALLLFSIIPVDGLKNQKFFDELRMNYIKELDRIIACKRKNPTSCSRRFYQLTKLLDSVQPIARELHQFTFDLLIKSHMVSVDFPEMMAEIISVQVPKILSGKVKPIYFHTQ

On to `COc1c(C)c2c(c(O)c1C/C=C(\C)CCC(=O)OCCN1CCOCC1)C(=O)OC2`, for which the Potency result (in experiment [1]; in [7]; in experiment [8]; in experiment [13]; in experiment [15]; with Aromatase (Homo sapiens)) was “inactive” throughout. In addition, the Potency was 0.531 µM (active) in [2]; 0.422 µM (active) in experiment [3]; 0.422 µM (active) in experiment [4]; 0.674 µM (active) in experiment [5]; 1.68 µM (active) in [9]; 0.944 µM (active) in experiment [10]. Besides, the figures for the Potency in experiment [12] and in experiment [14] were 3.38 µM [inconclusive] (active) and 13.3 µM (active), respectively. Further, the compound was classed as inactive in [6] and in experiment [11].
In the case of `C=C(C)C(=O)OCCCCCCCCCC`, the Potency result in experiment [1], in experiment [2], in experiment [3], in experiment [4], in experiment [7] and in [9] was “inactive” in each case. Besides, the Potency result in experiment [10], in experiment [12], in experiment [13], in experiment [16], in experiment [14] and in [17] was “inactive” each time. Moreover, the Potency entry (in experiment [15]; with Aromatase (Homo sapiens)) was “inactive” in each case. Also, the compound was classed as inactive in [11].
Turning to `CC(C)CCOC(=O)/C=C/c1ccccc1`, the Potency entry in [1], in experiment [2], in experiment [3], in experiment [4], in experiment [7] and in experiment [9] was “inactive” throughout. The Potency entry (in [12]; in experiment [16]; in experiment [15]; with Aromatase (Homo sapiens)) was “inactive” throughout. The result in experiment [11] was inactive. Also, in experiment [14], the Potency was 24.4 µM (active).
Regarding `O=C1CCc2ccc(OCCCCN3CCN(c4cccc(Cl)c4Cl)CC3)cc2N1`, the Potency result (in experiment [1]; in experiment [7]; with Aromatase (Homo sapiens)) was “inactive” throughout. For the same compound, the Potency in [2] is 5.96 µM (active); in experiment [3] it was 5.31 µM (active); in [4], 6.68 µM (active); in experiment [9], 11.9 µM (active); in [10] it was 11.9 µM (active); in [13] it was 23.9 µM (active).
For `Nc1nc2c(ncn2COCCO)c(=O)[nH]1`, the Potency result in experiment [1], in [7], in experiment [12], in [13], in experiment [16] and in [14] was “inactive” in each case. For the same compound, the Potency result (in experiment [17]; in experiment [15]; with Aromatase (Homo sapiens)) was “inactive” in each case. In addition, the Potency in experiment [2] was 2.54 µM (active); in [3], 2.27 µM (active); in experiment [4] it was 4.52 µM (active).
In the case of `CC[N+](CC)(CC)CCOC(=O)C(C1CCCC1)C1CCCC1`, the Potency entry in experiment [1], in [7], in experiment [9], in experiment [12], in [13] and in [16] was “inactive” throughout. For the same compound, the Potency result (in experiment [14]; in experiment [17]; in experiment [15]; in the experiment with Aromatase (Homo sapiens)) was “inactive” in each case. In addition, the values for the Potency in experiment [2], in [3] and in experiment [4] were 5.31 µM (active), 11.9 µM (active) and 8.41 µM (active), respectively. Further, the compound was classed as inactive in experiment [11].
As to `Cc1ccc(C(=O)O)cc1`, the Potency result in [1], in [2], in experiment [3], in [4], in [7] and in experiment [9] was “inactive” each time. The Potency result (in experiment [10]; in experiment [13]; in experiment [15]; with Aromatase (Homo sapiens)) was “inactive” throughout. The result in [11] was inactive.
Turning to `CCCCCCCC/C=C\CCCCCCCCN`, the Potency entry in experiment [1], in experiment [2], in experiment [3], in [4], in [7] and in [9] was “inactive” throughout. The Potency entry in experiment [12], in experiment [13], in [16], in experiment [14], in [17] and in [15] was “inactive” throughout. Also, the Potency result with Aromatase (Homo sapiens) is “inactive”. Besides, the result in experiment [11] was inactive.
